Mac1 fbg enh = increases human CD11b/CD18 adhesion to fibrinogen; P05107+P11215; AID 1499; activation, % at 10 µM; 93,000 tested, 0.07% active; K562 CD11b/CD18 adhesion to fibrinogen, ATPlite luminescence;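 active = 10 µM primary screen giving 50% or more activity, confirmed by 40% or more on retest at that dose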
CD11b adhes inh = blocks human CD11b/CD18 adhesion to fibrinogen; P05107+P11215; K562 CD11b/CD18 adhesion to fibrinogen, ATPlite luminescence; Mn2+ added to activate the integrin; inhibition, % at 10 µM; 93,000 tested, 0.54% active;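 active = primary inhibition of 50% or more at 10 µM, then 40% or more on retest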
CYP2C9 inhib = human CYP2C9 inhibition; P11712; CYP2C9 Supersomes, luciferin-H conversion, luminescence; inhibition, % at 5 µM; 96,000 tested, 20% active;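 active = blocking of liver enzyme CYP2C9 beyond about 50% at 5 µM, limit read from the data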
CYP2C9 activ = CYP2C9 (human) activation | activation factor at 5 µM | recombinant CYP2C9, luciferin-H conversion, luminescence; hits give high values; factor 1 = untreated enzyme, 0 = blocked | P11712 | 96,000 tested, 1.4% active | AID 1024;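 active = activation factor of 2 or more for CYP2C9 at a 5 µM dose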;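 note: 0 = sulfaphenazole-blocked wells and 1 = vehicle-only wells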
CYP2C19 act = cytochrome P450 2C19 (human) activation; recombinant CYP2C19, luciferin-H EGE luminescence; hits give high values; 0 = fully inhibited enzyme, 1 = untreated enzyme; 96,000 tested, under 10 active; activation factor at 5 µM; AID 1025; P33261;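 active = activation factor of at least 2 at 5 µM in the primary screen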;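 note: 0 = wells with 2.5 mM tranylcypromine and 1 = vehicle-only wells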
CYP2C19 inhib = inhibitors of human CYP2C19; inhibition, % at 5 µM; CYP2C19 Supersomes, luciferin-H EGE luminescence, 30 min; 96,000 tested, 21% active;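 active = CYP2C19 inhibition above a set limit at 5 µM in the primary screen, cut at about 50% in these data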;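 note: plate controls were negative control wells for no effect and 2.5 mM tranylcypromine positive control for full effect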
* hit, by the source's call; nt = no result shown. Sampled rows, rich in hits. Any-hit rate of the full collection: about 28%.

SMILES	Mac1 fbg enh	CD11b adhes inh	CYP2C9 inhib	CYP2C9 activ	CYP2C19 act	CYP2C19 inhib
C/C(=N/NS(C)(=O)=O)c1ccc2ccccc2c1	0.8	-7.2	73.4*	0.3	0.7	26.6
CCN1CCN(C(=O)c2ccccc2N(Cc2ccccc2)S(=O)(=O)c2ccc(C)cc2)CC1	4.0	7.5	33.1	0.7	0.3	71.6*
CCOC(=O)C1C(=O)NC(c2ccccc2)=NC1c1ccc(F)cc1 (stereo not drawn)	nt	nt	38.7	0.6	0.4	58.2*
COc1ccccc1N1CCN(CC(=O)c2c(C)[nH]c3cc(C)ccc23)CC1	-2.1	-6.1	4.0	1	0.4	62.2*
COc1ccc(/C=N/NC(=O)c2cc(C34CC5CC(CC(C5)C3)C4)[nH]n2)cc1O	2.5	-44.9	58.9*	0.4	0.6	40.3
COC(=O)c1cc2ccsc2n1Cc1nc(-c2ccc(Cl)cc2)oc1C	3.1	-3.8	89.1*	0.1	0.5	54.8*
CCOC(=O)N1CCN(C(=O)Nc2cccc(Cl)c2)CC1	0.3	6.9	18.3	0.8	0.4	61.1*
CCSCc1nnc(SCC(=O)c2ccc(OC)cc2)n1C	0.3	-16.2	13.5	0.9	0.1	89.5*
COc1cccc(NC(=O)COC(=O)c2ccc(S(=O)(=O)NCc3ccco3)cc2)c1	0.3	-2.0	86.0*	0.1	0.9	7.3
COc1ccc(CCNC(=O)NC(C(F)(F)F)C(F)(F)F)cc1OC	-0.3	9.2	4.3	1	0.8	23.4
COC(=O)c1ccc(C(=O)OC)c(NC(=O)COC(=O)CC2CC3CCC2C3)c1 (stereo not drawn)	-1.1	-9.6	38.3	0.6	0.7	31.1
COc1cc(C2CC(=O)c3cnc(NC(=O)COc4ccccc4)nc3C2)cc(OC)c1OC (stereo not drawn)	0.7	-10.2	19.1	0.8	0.9	14.6
COc1ccc(C(=O)NC(C)c2nnc(SCc3ccc(Cl)c(Cl)c3)n2C)cc1 (stereo not drawn)	-3.3	-1.0	11.3	0.9	1	0.8
CCc1ccccc1NC(=O)NC1CCCCC1	-1.0	-15.4	2.9	1	0.8	18.9
Cc1nc2ccc(NC(=O)c3c(-c4ccccc4)noc3C)cc2s1	-0.1	-9.1	40.8	0.6	0.6	37.7
COc1cc2cc(CN(CCO)S(=O)(=O)c3ccccc3)c(=O)[nH]c2cc1OC	0.3	0.8	12.5	0.9	0.9	5.9
O=C(O)Cn1c(SC2CCCCC2)nc2ccccc21	-2.2	-6.9	13.3	0.9	0.9	6.6
O=C(CCSCc1cccc(Cl)c1)NC1CCCC1	0.1	12.1	nt	nt	nt	nt
N#Cc1ccccc1NC(=O)CSc1nnc(-c2ccc(F)cc2)n1-c1ccccc1	0.5	9.7	45.1	0.5	0.4	63.4*
COCCn1c(C)cc(C2=NNC(=Nc3ccccc3F)SC2)c1C	25.1	30.5	38.4	0.6	0.5	53.0*
O=C(NC1CCCCCC1)c1ccc(S(=O)(=O)NCc2ccco2)cc1	-3.1	-5.0	10.0	0.9	1	-1.9
O=C(Nc1ccc(Cl)c(Cl)c1)Nc1nnc(CC2=CCCCC2)s1	41.1	8.1	nt	nt	nt	nt
CCOc1ccc(CSC(CC(=O)O)C(=O)O)cc1 (stereo not drawn)	3.7	-7.2	11.4	0.9	0.9	12.2
CCOC(=O)C1=C(C)NC2=C(C(=O)CC(C)(C)C2)C1c1cccc(C)n1 (stereo not drawn)	-3.2	59.7	16.5	0.8	0.5	54.7*
CCC(C)C(NC(C)=O)C(=O)NC(=O)NC(c1ccccc1)c1ccccc1 (stereo not drawn)	-2.5	-2.5	79.6*	0.2	0.2	77.7*
SMILES	Mac1 fbg enh	CD11b adhes inh	CYP2C9 inhib	CYP2C9 activ	CYP2C19 act	CYP2C19 inhib
CC(=O)N(c1ccc(Cl)cc1)c1c[nH]c2ccccc12	-5.5	-1.5	69.6*	0.3	0.1	91.8*
CCn1c(=O)cc(OCC(=O)NCc2cccnc2)c2ccccc21	-1.3	4.5	-4.6	1	1.1	-9.8
CC(C)OCCCNS(=O)(=O)c1ccc2ccccc2c1	-3.2	4.1	-236.6	3.4*	0.6	38.8
CCCCc1cc(=O)oc2cc(C)cc(O)c12	nt	nt	68.0*	0.3	0.4	55.1*
O=CN1CC(=O)N(c2ccccc2)c2c([nH]c3ccccc23)C1	nt	nt	28.1	0.7	0.2	79.0*
Cn1c(C(=O)N2CCCC(C(=O)NCCCc3ccccc3)C2)cc2sccc21 (stereo not drawn)	-1.5	5.7	23.3	0.8	0.7	32.6
CN(Cc1nc2ccccc2n1C)S(=O)(=O)c1ccc(F)cc1	-3.2	-6.9	-167.3	2.7*	0.2	83.7*
CCOc1cccc(CNc2ccc(O)cc2)c1OCc1ccc(Cl)cc1Cl	-9.2	46.7	-12.2	1.1	0.7	29.7
Cn1nnnc1SCC(=O)Nc1ccc(Cl)cc1Cl	4.2	-4.6	8.9	0.9	0.6	44.9
COc1ccnc(N=CNOCc2ccc(F)cc2Cl)c1C#N	1.8	-2.1	9.6	0.9	0.6	38.8
CC(C)c1nc(N2CCN(C(=O)c3ccccc3)CC2)c(C#N)c2c1COC(C)(C)C2	3.3	3.6	81.4*	0.2	0.3	72.3*
COC(=O)CSc1nc(NC(C)C)nc(N2CCOCC2)n1	1.9	7.2	24.2	0.8	0.5	50.4*
Cc1ccc(OCC(=O)NC2CCCC2)c(C)c1	-1.1	-6.4	6.5	0.9	0.5	47.4
O=C(CSc1nnc(-c2ccccc2O)o1)Oc1ccc(OCc2ccccc2)cc1	6.6	-4.0	-9.5	1.1	0.5	48.6
COc1ccccc1CNC(=O)c1ccc(NS(=O)(=O)c2c(C)noc2C)cc1	-1.6	-16.9	78.5*	0.2	0.9	11.7
CCCOCCOC(=O)C1=C(C)NC(=O)NC1c1cc(Cl)c(O)c(OC)c1 (stereo not drawn)	-0.1	-24.5	3.1	1	0.9	6.4
O=c1c(Cc2ccc(Cl)cc2)c(O)ccn1Cc1cccc(Cl)c1	-4.1	-16.3	22.2	0.8	1	-0.3
O=C(COc1ccccc1)Nc1ccc(S(=O)(=O)N2CCCC2)cc1	-2.2	-11.8	21.9	0.8	1.1	-10.5
Cc1cc(C(=O)NCCC(c2ccccc2)c2ccccc2)c(C)o1	1.0	7.8	97.7*	0	0.1	93.3*
CCC(C)NC(=O)COc1ccc(S(=O)(=O)N2CCOCC2)cc1 (stereo not drawn)	-0.6	-0.6	6.0	0.9	1.1	-5.5
COc1ccc(C2CC(c3cccs3)=NN2C(=O)CSC2=NN3CCCC(=O)N=C3S2)cc1 (stereo not drawn)	-0.6	6.9	25.1	0.7	1	3.4
O=C(COC(=O)c1cccs1)c1ccc2c(c1)OCCO2	-8.0	55.7	86.8*	0.1	0.2	83.2*
CC(C)C(=O)NS(=O)(=O)c1ccc(N)cc1	-0.2	-2.7	-11.8	1.1	1.2	-18.0
Cc1cc(C)n2nc3nc(N4CCCCC4)nc(-c4ccco4)c3c2n1	0.9	-18.9	3.1	1	0.9	10.6
COc1ccc(C(=O)c2ccccc2)c2c(O)ccc(C(=O)c3ccccc3)c12	-2.9	51.0*	44.1	0.6	1.3	-28.9
Cc1ccc(OCC(=O)N2CCN(C(=O)CCC3CCCC3)CC2)cc1	0.9	-11.9	55.5*	0.4	0.4	56.2*
